Data as given in PMC4336329 (PLoS ONE, 2015).
In all, about 310,000 compounds went through this assay and about 14,000 (4.5%) showed an effect of 50% or more. Effects have a minus sign here. This excerpt belongs to a sample that is enriched for strong results.

The compounds below were run against human ether-à-go-go-related gene (hERG) potassium channel (human, UniProt Q12809) (assay: primary screen, population patch clamp on CHO cells stably expressing hERG; higher = less effect of the substance).
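Further: peak tail current of the secondary pulse compared with the same well before compound.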

human ether-à-go-go-related gene (hERG) potassium channel, sequence (Q12809 whole entry, looked up): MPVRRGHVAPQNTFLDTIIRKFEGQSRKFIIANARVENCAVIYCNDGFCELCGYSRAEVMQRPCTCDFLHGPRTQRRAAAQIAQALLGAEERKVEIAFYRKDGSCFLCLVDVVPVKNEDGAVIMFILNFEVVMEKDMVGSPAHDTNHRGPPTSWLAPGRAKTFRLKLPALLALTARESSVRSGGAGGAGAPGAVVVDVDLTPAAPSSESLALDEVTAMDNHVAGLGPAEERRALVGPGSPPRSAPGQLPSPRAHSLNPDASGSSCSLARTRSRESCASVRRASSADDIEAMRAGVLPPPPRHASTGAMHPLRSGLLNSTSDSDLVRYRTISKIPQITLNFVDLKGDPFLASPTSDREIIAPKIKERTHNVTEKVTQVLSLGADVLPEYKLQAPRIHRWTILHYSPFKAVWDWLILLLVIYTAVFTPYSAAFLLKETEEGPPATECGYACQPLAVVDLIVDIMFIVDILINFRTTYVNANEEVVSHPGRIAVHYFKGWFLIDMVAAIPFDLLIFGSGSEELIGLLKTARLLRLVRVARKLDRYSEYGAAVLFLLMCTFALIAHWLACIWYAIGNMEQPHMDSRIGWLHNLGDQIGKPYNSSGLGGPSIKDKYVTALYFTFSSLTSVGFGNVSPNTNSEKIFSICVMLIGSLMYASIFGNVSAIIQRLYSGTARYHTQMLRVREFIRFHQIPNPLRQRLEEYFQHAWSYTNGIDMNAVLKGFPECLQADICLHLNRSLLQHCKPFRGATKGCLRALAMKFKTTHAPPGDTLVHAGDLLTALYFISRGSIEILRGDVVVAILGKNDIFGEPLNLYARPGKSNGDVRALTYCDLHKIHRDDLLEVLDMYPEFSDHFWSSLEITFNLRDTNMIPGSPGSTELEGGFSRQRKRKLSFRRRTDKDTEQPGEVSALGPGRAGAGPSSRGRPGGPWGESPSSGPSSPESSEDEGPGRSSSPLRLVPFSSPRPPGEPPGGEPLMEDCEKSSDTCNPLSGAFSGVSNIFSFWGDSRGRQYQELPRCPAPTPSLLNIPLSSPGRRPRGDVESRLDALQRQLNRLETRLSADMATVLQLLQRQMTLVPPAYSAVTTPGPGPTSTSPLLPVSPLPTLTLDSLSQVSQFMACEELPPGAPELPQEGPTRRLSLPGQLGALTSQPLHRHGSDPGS

| Compound | hERG current change (%, negative = inhibition) at 10uM |
| --- | --- |
| CCc1ccc(-n2c(SCc3c(C)noc3C)nnc2-c2ccncc2)cc1 | -36.6% |
| O=C(NCC(=O)N(CC1CCCO1)C1(C(=O)NC2CCCC2)CCCCC1)c1ccccc1 (stereo not drawn) | 3.96% |
| CCN(CC)CCn1c(N)c(S(=O)(=O)c2ccccc2)c2nc3ccccc3nc21 | -49.4% |
| CCN1CCN(C(c2ccc(C(F)(F)F)cc2)c2ccc3cccnc3c2O)CC1 (stereo not drawn) | -25.3% |
| COc1ccc(C(=O)NCC(=O)OCc2ccc(F)cc2Cl)cc1OC | -1.96% |
| COc1ccccc1NC(=O)N1CCN(c2ccnc3cc(Cl)ccc23)CC1 | -80.5% |
| COc1ccc(C2/C(=C(/O)c3ccc(C)cc3)C(=O)C(=O)N2CC2CCCO2)cc1OC (stereo not drawn) | 20.8% |
| Cc1cc(Br)ccc1NC(=O)c1ccco1 | 0.934% |
| CC(=O)Nc1ccccc1C(=O)C(=O)Nc1cccc(C(=O)NCc2ccc(C)cc2)c1 | -58.3% |
| Cc1ccc(C(=O)OCC(=O)N(C)c2ccccc2)cc1C | -9.59% |
| CN1/C(=C/c2cccc[n+]2C)Sc2ccccc21.[I-] | -22.7% |
| COC(=O)C1=C(C)Nc2nnnn2C1c1ccccc1Cl (stereo not drawn) | -2.51% |
| Cc1cc(C)nc(NS(=O)(=O)c2ccc(N3Cc4ccccc4C3=O)cc2)n1 | 12.2% |
| COCCN(CC(=O)Nc1cccc(C)c1C)C(=O)c1cc(-c2ccncc2)nc2ccccc12 | -57.3% |
| CCOC(=O)Cc1csc(NC(=O)CSc2nnc(-c3cccnc3)n2Cc2ccco2)n1 | -30.5% |
| Cc1ccc(SCC(=O)OCC(=O)N(C)CC(=O)Nc2ccc(F)cc2)cc1C | -38.7% |
| Cc1cccc(C2C3=C(CCCC3=O)N=C3c4ccccc4C(=O)C32)c1 (stereo not drawn) | -0.327% |
| CCN(CC(=O)NC(=O)Nc1ccccc1F)Cc1ccccc1 | 12.4% |
| O=C(NCC(=O)N1CCN(C(=O)c2ccccc2)CC1)c1ccccc1 | 5.05% |
| CNc1ccc(Cl)cc1C(N)=O | 26.1% |
| Cc1ccc(C(C(=O)NC2CCCCC2)N(Cc2cccnc2)C(=O)C2COc3ccccc3O2)o1 (stereo not drawn) | -59.7% |

| Compound | hERG current change (%, negative = inhibition) at 10uM |
| --- | --- |
| S=C(NCc1cccs1)Nc1ccccc1Cl | 9.58% |
| COCCNc1nc(SCC(=O)N2CCN(c3ccccc3OC)CC2)nc2ccccc12 | -88.6% |
| CCOC(=O)c1cnc2ccc(OCC)cc2c1N1CCN(c2ccccc2)CC1 | 13.9% |
| Nc1cc(=O)[nH]c(=O)n1-c1ccc(Cl)cc1 | 15.2% |
| Nc1nc(-c2ccc(Cl)cc2)nn1C(=O)c1ccco1 | 23.3% |
| COc1ccccc1N1CCN(Cc2nnnn2CCc2ccccc2)CC1.Cl | 8.3% |
| Cc1cc(C)n2cc(CSc3nnnn3-c3ccccc3)nc2n1 | -56.3% |
| N#Cc1c(SCC(N)=O)nsc1SCc1ccc(Cl)cc1 | -0.34% |
| CC(C)(C)c1ccc(OCCCN2CCCC2)cc1 | -56.4% |
| O=C(COC(=O)CCC(=O)c1cccs1)NC1CCCCC1 | 1.55% |
| CC(=O)c1ccc(Oc2cc(C)nc(N3CCOCC3)n2)cc1 | -13.3% |
| Cc1ccc(CN2CCN(Cc3ccc4cccc(F)c4n3)CC2CCO)cc1 (stereo not drawn) | -68.6% |
| COc1ccc(C(=O)N/C(=C\c2ccc([N+](=O)[O-])cc2)C(=O)NC(CCSC)C(=O)O)cc1 (stereo not drawn) | 9.2% |
| CC(C)[C@H]1CN=C2N(C[C@H](C)NC(=O)CCC3CCCCC3)[C@H](Cc3ccc(O)cc3)CN21 | -59.7% |
| COc1ccc(S(=O)(=O)Cc2ccc(C(=O)N3CCCC3)o2)cc1 | 1.74% |
| FC(F)(F)c1cccc(N2CCN(Cc3ccoc3)CC2)c1 | -60.4% |
| COc1cc(C(=O)NCC(=O)N2CC=C(c3ccccc3)CC2)cc(OC)c1OC | -51.2% |
| COc1cc(CNCc2ccccn2)ccc1OCC(=O)NC(C)(C)C.Cl | 0.777% |
| CN(C)CCN(C)Cc1c2ccccc2c(CN(C)CCN(C)C)c2ccccc12 | 0.802% |
| COc1cccc(C(=O)N2CCC3(CC2)OCCO3)c1 | 20.3% |
| COC(=O)c1ccc(/C=C/C(=O)O)cc1 | 11.9% |

| Compound | hERG current change (%, negative = inhibition) at 10uM |
| --- | --- |
| COc1ccc(C(CNC(=O)c2cc3c(s2)CCC(C)C3)N2CCCC2)cc1 (stereo not drawn) | -57.7% |
| O=C(NC1CCS(=O)(=O)C1)/C(=C\c1ccccc1)NC(=O)c1ccccc1 (stereo not drawn) | -11% |
| Cc1ccc(S(=O)(=O)Nc2ccnc3ccccc23)cc1 | -4.28% |
| Cc1cc(N2CCCC2=O)ccc1S(=O)(=O)Nc1c(C)nn(C)c1C | 12.3% |
| O=C(NNc1cccc([N+](=O)[O-])c1)/C(=C\c1cccnc1)NC(=O)c1ccccc1 | -30.6% |
| CCOc1ccc(C(=O)NC2CCN(C(=O)Nc3ccc(F)cc3)CC2)cc1 | 0.481% |
| CNC(=S)N1CCc2cc(OC)c(OC)cc2C1COc1ccc(F)cc1 (stereo not drawn) | -22.6% |
| CCOc1cc(/C=N/NC(=O)c2ccc(O)cc2)ccc1Oc1nc(Cl)ncc1F | -7.77% |
| Cc1onc(-c2ccccc2Cl)c1C(=O)O/N=C(\N)c1ccc([N+](=O)[O-])o1 | -43.6% |
| CCCN(CC(=O)Nc1ccccc1OC)C(=O)c1cccc(S(=O)(=O)Nc2ccc(OC)cc2)c1 | -11.4% |
| COc1cccc(CN2CC(C(=O)N3CCCCCCC3)CCC2=O)c1 (stereo not drawn) | -2.24% |
| Cc1cccnc1NC(=O)Nc1cccs1 | 12.4% |
| O=c1cc[nH]c2c1ccc1cccnc12 | 21.5% |
| O=C(COc1ccc(Br)cc1CNCCCN1CCOCC1)Nc1ccccc1 | -47.8% |
| COc1cccc(CNC(=O)C2CCCN(c3cnccn3)C2)c1 (stereo not drawn) | -14.4% |
| COC(=O)CSc1nnc(C)c(=O)[nH]1 | 2% |
| O=C(Nc1cccc(S(=O)(=O)N2CCOCC2)c1)c1cc([N+](=O)[O-])ccc1N1CCOCC1 | -15.2% |
| CC(=O)c1cccc(Nc2cc(C)nc3ccc(C)cc23)c1.Cl | -65.2% |
| O=C(NC(NC(=S)Nc1ccccc1)C(Cl)(Cl)Cl)c1cccc(Cl)c1 (stereo not drawn) | 7.91% |
| CC1(C)Cc2c(sc3nc(NCCN4CCOCC4)n4ncnc4c23)CO1 | -5.72% |
| CN1CCN(c2ccccc2NC(=O)c2ccc([N+](=O)[O-])cc2Cl)CC1 | -34.9% |

| Compound | hERG current change (%, negative = inhibition) at 10uM |
| --- | --- |
| CSCCC1NC(=S)N(Cc2ccccc2)C1=O (stereo not drawn) | 16.3% |
| C=CCn1c(SCC(=O)Nc2cccc3ccccc23)nnc1-c1cnccn1 | -39.9% |
| Cc1ccc(C(=O)N/C(=C\c2ccc(-c3ccc([N+](=O)[O-])cc3)o2)C(=O)NC2CCS(=O)(=O)C2)cc1 (stereo not drawn) | -28.2% |
| O=[N+]([O-])c1ccc(N2CCN(c3ccc(F)cc3)CC2)cn1 | -48.7% |
| Cc1ccc(C)c(OCCCN2CCCC2)c1.O=C(O)C(=O)O | -54.9% |
| CCOC(=O)c1oc2ccccc2c1COC(=O)CNC(=O)c1cccc(C)c1 | 3.66% |
| O=C(NC1CCN(Cc2ccccc2)CC1)c1ccccc1Cl | 1.15% |
| CC(C)NCC(O)COc1ccc(Br)cc1.Cl (stereo not drawn) | -30.3% |
| CCOC(=O)N1CCN(c2ccc(C(=O)c3ccccc3)cc2F)CC1 | -50.8% |
| N#Cc1nc(-c2ccc([N+](=O)[O-])cc2)oc1N1CCCCC1 | 14.5% |
| COc1ccc(NC(=O)NNC(=O)c2ccc(Cl)cc2Cl)cc1OC | 13% |
| O=C(c1ccc(F)cc1)C1CCN(C(=O)c2ccncc2)CC1 | -22.4% |
| CCc1ccc(CN(C)C(=O)C2CCC(=O)N(Cc3ccccn3)C2)cc1 (stereo not drawn) | -1.48% |
| CC(C)CCNc1nc(N)c([N+](=O)[O-])c(N2CCCCCC2)n1 | 12.1% |
| O=C(O)c1cc(-c2cccs2)nn1-c1cccc(Cl)c1 | 17.8% |
| O=c1cc(-c2cc3ccccc3o2)c2cc(O)ccc2o1 | 13.3% |
| Fc1ccc2[nH]c3c(NCc4ccccc4)ncnc3c2c1 | 10.5% |
| S=c1[nH]c2ccccc2o1 | 18% |
| O=C(Cn1cc(-c2nnnn2-c2ccc(Cl)cc2)c(=O)c2ccccc21)c1ccccc1 | 4.29% |
| COc1ccc2nc(/C=N/NC(=O)[C@H](CCSC)NC(=O)OC(C)(C)C)ccc2c1 | -59.7% |
| C/C(=N\NC(=O)c1ccc([N+](=O)[O-])cc1)c1cccc([N+](=O)[O-])c1 | 5.82% |
